According to PubChem BioAssay:
A number with no mark means an inactive call. For some of these results: Results with a measured potency or affinity are listed apart. Calls of active or inactive are those of the source. Unless noted, the rule behind the calls is not given here.

How the values were obtained:
[1] = antimalarial activity against Dd2 strain (AID 2302;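 active = growth inhibition above 50% at the single 2 µM test dose, taken to imply half-maximal potency below 2 µM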;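 note: 0% = DMSO untreated growth and 100% = chloroquine plus artemisinin killed control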); settings: P. falciparum Dd2 in RBCs, LDH growth readout, 72 h; at 2 µM; hits give high values
[2] = HepG2 cytotoxicity, primary screen, cytotoxicity control for P. falciparum antimalarial project, cell-based, ATP luminescence (AID 2303;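 active = inhibition above 50%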;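 note: 0% = DMSO wells and 100% = digitonin-killed cells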); settings: HepG2 viability, 24-48 h, at 10 µM, hits give high values
[3] = target: L-lactate dehydrogenase (Plasmodium falciparum (isolate CDC / Honduras)) (UniProt Q27743); test: PfLDH activity inhibition – cell lysate, 3D7 strain, counter-screen for P. falciparum growth inhibition project (AID 2304);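 note: 0% = vehicle and 100% = reference inhibitor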; settings: P. falciparum 3D7 crude extract, LDH APAD/NBT absorbance; at 2 µM; hits give high values
[4] = inhibition of 3D7 malaria parasite growth – strain 3D7 (AID 2306);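 note: 0% = DMSO wells and 100% = chloroquine plus artemisinin control wells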; settings: P. falciparum 3D7 erythrocytic growth, LDH absorbance, 72 h; at 2 µM; hits give high values
[5] = target: Calcium-dependent protein kinase 1 (Plasmodium falciparum (isolate 3D7)) (UniProt P62344); test: PfCDPK1 kinase inhibitors, biochemical, TCAMS library (AID 1159585; cut-off not given, nearly all actives have IC50 up to about 0.98 µM;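 note: inhibitors leave more ATP so luminescence rises with inhibition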); settings: recombinant PfCDPK1, Kinase-Glo ATP depletion luminescence
[6] = target: Plasmodium falciparum protein kinase 6 (PK6, PF3D7_1337100) (UniProt Q8IDW1); test: PfPK6 kinase inhibitors, biochemical, TCAMS library (AID 1159586); settings: recombinant PfPK6, Kinase-Glo ATP depletion luminescence
[7] = target: Protein kinase 7 (PK7), Plasmodium falciparum 3D7 (PF3D7_0213400) (UniProt Q7YTF7); test: inhibition of Plasmodium PK7 catalytic activity – biochemical, TCAMS antimalarial set, Kinase-Glo luminescence (AID 1159587); settings: recombinant PfPK7, Kinase-Glo ATP depletion luminescence
[8] = target: Calcium-dependent protein kinase 4 (Plasmodium falciparum (isolate 3D7)) (UniProt Q8IBS5); test: PfCDPK4 kinase inhibitors, biochemical, TCAMS library (AID 1159588; cut-off not given, nearly all actives have IC50 up to about 0.91 µM); settings: recombinant PfCDPK4, Kinase-Glo ATP depletion luminescence
Sequence of Calcium-dependent protein kinase 4 (Plasmodium falciparum (isolate 3D7)) (Q8IBS5 whole entry, looked up): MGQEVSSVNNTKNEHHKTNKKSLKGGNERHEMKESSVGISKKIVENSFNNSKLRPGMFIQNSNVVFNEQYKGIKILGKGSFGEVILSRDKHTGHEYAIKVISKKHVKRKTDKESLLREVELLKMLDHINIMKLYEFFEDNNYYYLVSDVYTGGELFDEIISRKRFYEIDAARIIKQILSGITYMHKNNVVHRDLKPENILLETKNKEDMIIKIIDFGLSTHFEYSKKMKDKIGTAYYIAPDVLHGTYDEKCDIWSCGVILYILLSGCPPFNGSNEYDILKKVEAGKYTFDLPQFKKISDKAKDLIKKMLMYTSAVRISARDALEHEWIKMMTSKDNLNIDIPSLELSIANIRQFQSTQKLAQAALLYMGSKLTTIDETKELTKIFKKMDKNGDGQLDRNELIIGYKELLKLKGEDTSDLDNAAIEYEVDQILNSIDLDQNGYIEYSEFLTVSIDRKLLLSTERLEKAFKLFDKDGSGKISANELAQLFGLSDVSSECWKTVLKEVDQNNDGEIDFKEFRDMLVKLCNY

Sequence of L-lactate dehydrogenase (Plasmodium falciparum (isolate CDC / Honduras)) (Q27743 whole entry, looked up): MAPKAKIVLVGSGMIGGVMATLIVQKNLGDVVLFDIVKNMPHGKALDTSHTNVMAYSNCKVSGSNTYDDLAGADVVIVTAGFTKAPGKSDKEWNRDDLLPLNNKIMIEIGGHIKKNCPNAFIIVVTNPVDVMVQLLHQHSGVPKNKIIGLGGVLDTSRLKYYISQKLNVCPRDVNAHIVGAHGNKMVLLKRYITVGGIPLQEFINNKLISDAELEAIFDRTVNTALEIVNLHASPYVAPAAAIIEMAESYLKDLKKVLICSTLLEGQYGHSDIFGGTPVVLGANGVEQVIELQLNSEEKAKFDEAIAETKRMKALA
Sequence of Calcium-dependent protein kinase 1 (Plasmodium falciparum (isolate 3D7)) (P62344 whole entry, looked up): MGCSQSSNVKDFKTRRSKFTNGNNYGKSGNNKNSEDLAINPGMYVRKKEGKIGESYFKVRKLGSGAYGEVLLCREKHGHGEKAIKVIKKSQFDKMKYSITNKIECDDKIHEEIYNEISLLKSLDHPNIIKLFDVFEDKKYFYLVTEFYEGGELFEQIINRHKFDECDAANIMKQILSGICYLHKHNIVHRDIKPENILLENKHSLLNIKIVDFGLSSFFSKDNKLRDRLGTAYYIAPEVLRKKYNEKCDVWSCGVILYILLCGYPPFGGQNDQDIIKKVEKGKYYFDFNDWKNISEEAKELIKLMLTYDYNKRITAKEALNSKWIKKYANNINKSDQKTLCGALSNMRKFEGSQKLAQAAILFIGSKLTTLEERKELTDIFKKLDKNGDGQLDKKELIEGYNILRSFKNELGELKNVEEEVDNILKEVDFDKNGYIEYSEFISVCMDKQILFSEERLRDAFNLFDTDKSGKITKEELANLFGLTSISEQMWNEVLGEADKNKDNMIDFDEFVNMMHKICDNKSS
Sequence of Plasmodium falciparum protein kinase 6 (PK6, PF3D7_1337100) (Q8IDW1 1-305): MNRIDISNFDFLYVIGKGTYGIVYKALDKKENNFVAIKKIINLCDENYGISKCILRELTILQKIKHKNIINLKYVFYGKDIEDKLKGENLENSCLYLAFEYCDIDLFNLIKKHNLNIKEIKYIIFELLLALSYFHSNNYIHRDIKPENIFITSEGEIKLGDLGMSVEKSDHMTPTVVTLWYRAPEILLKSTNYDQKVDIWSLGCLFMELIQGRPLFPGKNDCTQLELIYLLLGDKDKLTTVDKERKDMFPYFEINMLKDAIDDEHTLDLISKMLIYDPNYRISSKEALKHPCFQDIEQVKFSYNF
Sequence of Protein kinase 7 (PK7), Plasmodium falciparum 3D7 (PF3D7_0213400) (Q7YTF7 1-343): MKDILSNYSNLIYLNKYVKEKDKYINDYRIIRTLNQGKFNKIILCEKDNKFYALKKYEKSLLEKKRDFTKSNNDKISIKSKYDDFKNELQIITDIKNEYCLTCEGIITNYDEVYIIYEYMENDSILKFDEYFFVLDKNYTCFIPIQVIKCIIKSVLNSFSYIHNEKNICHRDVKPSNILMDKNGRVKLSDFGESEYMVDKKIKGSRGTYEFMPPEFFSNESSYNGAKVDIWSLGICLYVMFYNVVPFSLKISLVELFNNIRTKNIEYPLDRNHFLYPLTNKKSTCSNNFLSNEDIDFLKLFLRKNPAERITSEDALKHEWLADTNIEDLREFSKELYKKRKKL

| Compound | growth inhibition [1] | inhibition [2] | inhibition [3] [%] | growth inhibition [4] | outcome [5] | outcome [6] | outcome [7] | outcome [8] |
| --- | --- | --- | --- | --- | --- | --- | --- | --- |
| CN(Cc1ccc(NC(=O)CCC2CCN(C(=O)/C=C/c3ccc(Cl)c(Cl)c3)CC2)cc1)C1CCOCC1 | 2% | 10% | 0 | 94% (active) | inactive | inactive | inactive | inactive |
| COc1ccc(-c2nc3c4cc(I)ccc4c4ccccc4c3[nH]2)cc1 | 16% | 4% | -3 | 96% (active) | inactive | inactive | inactive | inactive |
| Cc1nnsc1C(=O)Nc1ccc(-c2cccc(-c3nc4c(C)cccc4[nH]3)c2)cc1 | 47% | 23% | 4 | 98% (active) | inactive | inactive | inactive | inactive |
| CCOc1cc2ncnc(Nc3cc(Cl)c(Cl)c(Cl)c3)c2cc1OCC | 98% (active) | 11% | -3 | 102% (active) | inactive | inactive | inactive | inactive |
| COc1ccc2nccc([C@@H](O)CN3CCC(NC(=O)C(c4cc5ccccc5o4)N4CCN(c5ccccc5)CC4)CC3)c2c1 (stereo not given in full) | 99% (active) | 19% | -2 | 99% (active) | inactive | inactive | inactive | inactive |
| O=C(Nc1ccc(Cl)cc1)Nc1cccc(-c2cccc(-c3nc4ccc(C(F)(F)F)cc4[nH]3)c2)c1 | 97% (active) | 87% (active) | 1 | 99% (active) | inactive | inactive | inactive | inactive |
| O=c1cc(NCCCNCc2cc3ccc(Br)cc3s2)[nH]c2ccccc12 | 8% | 18% | -2 | 92% (active) | inactive | inactive | inactive | inactive |
| COc1cc(Cc2cnc(N)nc2N)cc(OC)c1OCCNC(=O)[C@@H](N)CCC(=O)O | -4% | -1% | -6 | 96% (active) | inactive | inactive | inactive | inactive |
| Cc1cccc2[nH]c(-c3cccc(-c4ccc(NC(=O)CC5NC(=O)c6ccccc65)cc4)c3)nc12 (stereo not given) | 67% (active) | 30% | -7 | 100% (active) | inactive | inactive | inactive | inactive |
| COc1ccc(CCN(C)CCOc2ccc(NC(=O)c3cc(SC)cc4c(=O)c5ccccc5[nH]c34)cc2)cc1OC | 44% | 7% | 0 | 87% (active) | inactive | inactive | inactive | inactive |
| Nc1c2ccccc2nc2cc(Cl)ccc12 | 86% (active) | 24% | -3 | 103% (active) | inactive | inactive | inactive | inactive |
| CCCN(CCC)C(=O)c1cc(-c2cccc(C)c2)nc2ccccc12 | 59% (active) | 17% | -6 | 86% (active) | inactive | inactive | inactive | inactive |
| CCC(CC)(Cc1ccccc1)NC(=O)[C@H](CC1CCCCC1)Nc1ccc(C#N)c2ccccc12 | 76% (active) | 4% | -5 | 95% (active) | inactive | inactive | inactive | inactive |
| CC(C)NCc1ccc(-c2ccc(NC(=O)c3cccc(Cl)c3)cc2)cc1 | 14% | 36% | -2 | 100% (active) | inactive | inactive | inactive | inactive |
| CCCCNC(=O)C(C)NC(=O)c1ccc(O)c(-c2ccc(Cl)c(Cl)c2)c1 (stereo not given) | 8% | -5% | 2 | 98% (active) | inactive | inactive | inactive | inactive |
| NCCC(=O)Nc1ccc(-c2cnc3[nH]cc(-c4ccc(C(=O)O)cc4)c3c2)cn1 | 67% (active) | -8% | 3 | 99% (active) | inactive | inactive | inactive | inactive |
| CCCN1CCN(c2cc(NCC)c3c4c(onc24)-c2ccccc2C3=O)CC1 | 11% | 4% | 6 | 96% (active) | inactive | inactive | inactive | inactive |
| COc1ccccc1N1CCN(CCCCNC(=O)c2ccc(NC(=O)c3ccc4ccccc4c3)cc2)CC1 | 18% | 16% | 1 | 97% (active) | inactive | inactive | inactive | inactive |
| COc1cc2ccccc2cc1CCNCCCCNCCc1cc2ccccc2cc1OC | 38% | 100% (active) | 2 | 99% (active) | inactive | inactive | inactive | inactive |
| c1cc(CN2CCC(CCN3CCCCC3)CC2)cc(-c2csc(-c3nc4ccccc4[nH]3)c2)c1 | 99% (active) | 89% (active) | -3 | 99% (active) | inactive | inactive | inactive | inactive |
